These sequences were tested against GHDC (assay: pooled miR-30 sensor sort-seq; sequence = guide strand). Details: shRNA.
Further: reference of the scale not given here.

| Sequence | sensor-assay potency score (higher = more potent) |
| --- | --- |
| TCCACTGTCTTCCTGCTGGGTC | -1.07 |
| TAGCTCTTCACCATCAGTCTCC | 0.0115 |
| TTCCTCTGACAGATTCCTCAGC | -0.103 |
| TGCTGCTCTCCACACAGCCATG | -2.06 |
| TTATGTCTGTGCTCCTTCTGAG | -0.0646 |
| TCCAGCCTGCAGATGAACCTGA | -0.985 |
| TTTTCCTCTGACAGATTCCTCA | -0.542 |
| CTGCTCTCCACTGTCTTCCTGC | -1.58 |
| TCAGAGAACAGGTCTTCACCAA | 0.187 |
| TTGTAGGCACCAACCACTCGCA | -0.926 |
| AGAAGTTCGACAGCCGTCCCAG | -0.973 |
| ATTGTAGGCACCAACCACTCGC | 0.0645 |

Each sequence was assayed against GHRL in the same assay as above. Details: shRNA.

| Sequence | sensor-assay potency score (higher = more potent) |
| --- | --- |
| TCTTCGACTCCTTTCTCTGCTG | -0.622 |
| TGTCCTGAAGAAACTTCCCCAG | -1.03 |
| TAGAGCTCGGGGCTGCAGCTTG | -0.899 |
| TGCTTGACCTCCATCTTCCGGG | -0.583 |
| TTCTCTGCTGGACTCTCTGGTG | -0.904 |
| TTGACCTCCATCTTCCGGGCGG | -0.454 |
| TTGATTCCAACATCAAAGGGGG | 0.299 |
| TTTCTCTGCTGGACTCTCTGGT | 0.0983 |
| TGAGCTTGTACAACAGTCGTGG | 0.776 |
| TCTCTGCTGGACTCTCTGGTGT | -0.98 |
| TTCTGCTTGACCTCCATCTTCC | -0.0657 |
| TACTGAACCCCTGACAGCTTGA | -0.592 |

These sequences were tested against GHR in the same assay as above. Details: shRNA.

| Sequence | sensor-assay potency score (higher = more potent) |
| --- | --- |
| TAATCTTTGGAACTGGAACTGG | -0.523 |
| TTCTGGTATAGAACAGCTGTAT | -1.1 |
| TGAACTTGGATTGCTTAGCTGA | 0.127 |
| TTTCTGAATATCTGCATTGCGT | -0.999 |
| TAGAAGTCTGTCTGTGTCTGAT | -0.00194 |
| TCATACTCCAGAACCATCCATC | -0.368 |
| TATGAATGGAGGTATAGTCTGG | 0.0222 |
| TAGCTCAATAAATTCAACCCAA | -0.0787 |
| TTAGAAGTCTGTCTGTGTCTGA | 0.716 |
| TTCATCAACAGAGAAACACTTT | 0.81 |
| TTAGCTTGATACAATAAGGTAT | 0.218 |

What follows are sequences tested against GHSR in the same assay as above. Details: shRNA.

| Sequence | sensor-assay potency score (higher = more potent) |
| --- | --- |
| ATCTGAGCAATCTCCAAGGAGC | -1.45 |
| TTGGAAAATAAATATCGCCCTA | -0.35 |
| TTTCACGGTTTGCTTGTGGTTC | -0.265 |

— the OligoGym collection
